# Test results as given in the supplement of paper PMC10338343.
# ± gives the standard deviation.
# System: EfPiwi piRISC loaded with L1MC piRNA (26 nt)
# Experiment: pre-steady-state target cleavage rate (min^-1); auxiliary factor: 500 nM Ephydatia muelleri Gtsf1; guide: L1MC piRNA 5'p-UAACUAAAUACUAUGCAAGCUGUAGG; MIWI and MILI are mouse PIWI proteins and EfPiwi is from a freshwater sponge; tags in brackets are library labels; higher = faster piRNA-guided slicing of the target
# Procedure, shortened: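 Using HEPES–potassium acetate buffer at 33 °C, 1 nM active affinity-purified piRISC with a single synthetic guide was mixed with 0.1 nM transcribed, DNA-blocked target RNA library for 0–8 or 0–960 min, with or without 500 nM GTSF1 partner protein. Uncleaved targets were sequenced and normalised to depth and to weakly complementary targets, and three trials were pooled with k3 capped at 0.0001 min^-1. A burst-and-steady-state fit gave the pre-steady-state cleavage rate.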
row,Sequence,pre-steady-state target cleavage rate
1,UCCUCCUACACGAUGCAUAGUAUUUAGAAA,0.00369 ± 0.0021
2,UCCUGCUACAGCUUGCAUAGUAUUUAGUUC [g2:g25:cont:t1C],0.0645 ± 0.016
3,UCCUGGUACAGCUUGCAUAGUAUAUUCAAA,0.00341 ± 0.0028
4,UCCUGGAUGUGCGUUGCAUAGUAUUUAGUUA,0.00539 ± 0.0024
5,UCCUGCUACAGCUUGCUUAGUAUUUUCAAA,0.00321 ± 0.003
6,UCCUCCUACAGCUUGCAUAGUAUUAUGUAA,0.00434 ± 0.0026
7,UCCUGGUACAGCUUGCAUAGUAAAUAGUUA,0.00642 ± 0.0025
8,UCCUGGAACAGGUUGCAUUGUAUUUAGUUA,0.00526 ± 0.0019
9,UCCUCCUACACUUGCAUAGUAUUUAGUUA,0.049 ± 0.015
10,UCCUGGAAGAGCUAGCAUAGUAUUUAGUUA,0.00727 ± 0.0022
11,UCCUGCUACAGCUUGCAUAGUAAUUAGAUA,0.00345 ± 0.0018
12,UCCUGGAUGUCGAACGUUAGUAUGUUAGUUA,< 0.0001
13,UCCUGCUAGUCCUUGCAUAGUAUUUAGUUA,0.00428 ± 0.0023
14,UCCUGGAUGUCGAACCAUAGAUAUUAGUUA,< 0.0001
15,UCCUGGAUGUCGAACGUAUCUAUUAUCUUA,< 0.0001
16,UCCUGGUACAGCUUCCAUAGUAUUUAGUUA,0.00258 ± 0.0017
17,UCCUGGAUGUCGAACGUAAGUAUUUAAUUA,< 0.0001
18,UCCUGGAUGUCGAACGUUACUAUUUAGUUA,< 0.0001
19,UCCUGGAUGUGCUUGCAUAGUAUUUAGUA,0.00405 ± 0.002
20,UCCUCCUACAGCUGCAUAGUAUUUAGUUA,0.0884 ± 0.026

row,Sequence,pre-steady-state target cleavage rate
1,UCCUGGUACAGCUUGCAUAGUAUUAAGUAA,0.0031 ± 0.0028
2,UCCUGGUACAGCUUGCAUAGUAUUAAGAUA,0.0058 ± 0.0028
3,UCCUGGUACAGGUUGCAUACUAUUUAGUUA,0.00258 ± 0.002
4,UCCUCCUACAGCUUGGAUAGUAUUUAGAAA,0.00325 ± 0.0015
5,UCCUGGAUGUCGUUGGUAAGUAUUUAGUUA,< 0.0001
6,UCCUGGAUCAGCUAGCAUAGUAAUUAGUUA,0.00458 ± 0.0024
7,UCCUGGAUGUCGAUGCAUAGUAUUUAGUUA [g2:g17:cont:t1A],0.00648 ± 0.0023
8,UCCUGGUACAGCUAGCAUAGUAUUUAGAUA,0.00618 ± 0.0029
9,UCCUGCUACUGCUUGCAUAGUAAUUAGUUA,0.00587 ± 0.0019
10,UCCUGGAUGAGCUCUGCAUAGUAUUUAGUUA,0.00721 ± 0.0028
11,UCCUGCUACAGCUAGCAUAGUAAUUAGUUA,0.00598 ± 0.0018
12,UCCUGGAUGUCGAACGUAUCAAUAUAGUUA,< 0.0001
13,UCCUCCUACACCUUGCAUAGUAAUUAGUUA,0.0071 ± 0.0031
14,UCCUCCUACAGCUUUGCAUAGUAUUUAGUUA,0.123 ± 0.036
15,UCCUGGUACAGCAUGCAUAGUAUAUAGUUA,0.00569 ± 0.0031
16,UCCUGGAUGAGCUUGCAUAGUUUUUAGAAA,0.00315 ± 0.0019
17,UCCUGCUACAGCUUGCAUAGUUUUUAGUUA,0.00538 ± 0.0021
18,UCCUGCUACAGCGUGCAUAGUAUUUAGUUA,0.0101 ± 0.0026
19,UCCUGGAACAGCUUGCAUAGUAUUUAAGUUA,0.0138 ± 0.0052
20,UCCUGGAUGAGCUUGCAUACUAUUUAGAUA,0.00231 ± 0.0021
